Assay results: PubChem BioAssay (NCATS)
Inconclusive results are not listed. The source made the active and inactive calls. Calls come from the whole dose curve; as a rule, active = well fitted cell-killing curve with a large enough effect; inconclusive = small, poorly fitted or top-dose-only effect, or effect the other way; inactive = no such curve, though single readings can be large or run the other way.

Assay: Quantitative High-Throughput drug screen in 47 multiple myeloma cell lines against the NCATS MIPE library collection: VP6_DJ cell viability assay (AID 1919867); note: nearly all actives have a fitted effect of over 40% in size
Details: ATP luminescence, 48 h; series mostly up to 45.8 µM; viability (% of DMSO): at the top concentration
From the text: PI: Beverly A. Mock Ph.D.
Laboratory of Cancer Biology and Genetics,
Center for Cancer Research, National Cancer Institute,
National Institute of Health, Bethesda, Maryland
Drug resistance and disease progression are common in multiple myeloma (MM) patients, underscoring the need for new therapeutic combinations. […] We hypothesized that effective combinations would reduce MYC expression and enhance p16 activity. […] These preclinical data identify potentially useful drug combinations for evaluation in drug-resistant MM and reveal potential mechanisms of combined drug sensitivity.
Described herein is the primary MIPE qHTS used to cherrypick compounds. Validated compounds were then further tested for potential synergistic activiy.
[1] Peat TJ, Gaikwad SM, Dubois W, Gyabaah-Kessie N, Zhang S, Gorjifard S, Phyo Z, Andres M, Hughitt VK, Simpson RM, Miller MA, Girvin AT, Taylor A, Williams D, D'Antonio N, Zhang Y, Rajagopalan A, Flietner E, Wilson K, Zhang X, Shinn P, Klumpp-Thomas C, McKnight C, Itkin Z, Chen L, Kazandijian D, Zhang J, Michalowski AM, Simmons JK, Keats J, Thomas CJ, Mock BA. Drug combinations identified by high-throughput screening promote cell cycle transition and upregulate Smad pathways in myeloma. Cancer Lett. 2023 Aug 1;568:216284. doi: 10.1016/j.canlet.2023.216284. Epub 2023 Jun 24. PMID: 37356470; PMCID: PMC10408729.
SEQUENCE No. (e.g., 1, 2, 3, etc.); […] (e.g., Cells, Incubation, Reagent, etc.); VALUE and DESCRIPTION.
1; Cells; 5 uL; white, solid bottom 1536-well Greiner assay plate.
2; Compounds; 23 nL; Kalypsis pin tool (Wako USA) equipped with a 1536-well pin head to transfer to the assay plates.
3; Incubation; 48 hours; 37C incubation.
4; Reagent;5uL; CellTiter Glo (Promega).
5; Detector; 425V; Luminescence; Viewlux PerkinElmer.
NOTES (numbers refer to Sequence numbers above)
1. The cell-based screening methods employed in this study were like those previously published. Briefly, the corresponding myeloma cell lines were screened in 1,536-well plates with 500 cells, 5-uL per well for inhibition of cell viability (assessed by measuring ATP levels with CellTiterGlo).
2. NCATS MIPE 4.0 library of approved and investigational drugs were added using the Kalypsis pin tool. Wells treated with DMSO only for 100% viability and media only for 0% viability were used as controls.
3. The assay plates were covered and incubated for 48 hours in a 37C, 5% CO2 incubator with controlled humidity.
4. After 48 hours, CellTilter-GloTM luminescent substrate mix (Promega) reagent was added to the assay plate and plates we incubated for 5 min at room temperature.
5. Signal was measured as median relative luminescence units on a ViewLux (PerkinElmer) multiplate reader.
[1] Heske CM, Davis MI, Baumgart JT, Wilson K, Gormally MV, Chen L, Zhang X, Ceribelli M, Duveau DY, Guha R, Ferrer M, Arnaldez FI, Ji J, Tran HL, Zhang Y, Mendoza A, Helman LJ, Thomas CJ. Matrix Screen Identifies Synergistic Combination of PARP Inhibitors and Nicotinamide Phosphoribosyltransferase (NAMPT) Inhibitors in Ewing Sarcoma. Clin Cancer Res. 2017 Dec 1;23(23):7301-7311. doi: 10.1158/1078-0432.CCR-17-1121. Epub 2017 Sep 12. PMID: 28899971; PMCID: PMC6636827.
Potency is the fitted concentration of half-maximal effect.

Question: For `COc1ccc2c(c1)CN(C)CC2c1ccc(Cl)c(Cl)c1` (stereo not given), which Potency is on record?
Answer: 14.8 µM (active)

Question: With `O=C(Oc1ccc([N+](=O)[O-])cc1)N1CCC(C(O)(c2ccc3c(c2)OCO3)c2ccc3c(c2)OCO3)CC1` as the molecule, how does the “viability (% of DMSO)” value read?
Answer: 77.1% (inactive)

Question: For `CO[C@H]1CCC(O[C@H]2C[C@H]([C@]3(C)CC[C@]4(C[C@H](O)[C@@H](C)[C@@H]([C@@H](C)C=C(C)C(=O)[C@H](C)C[C@H](C)C(=O)O)O4)O3)O[C@]3(O[C@@H]([C@H]4O[C@@](O)(CO)[C@H](C)C[C@H]4C)C[C@H]3C)[C@H]2C)O[C@H]1C` (stereo not given in full), which Potency is on record?
Answer: 1.05 µM (active)

Question: With `CC1(N2CCC(n3c([C@@H]4CCCNC4)nc4ccccc43)CC2)CCCCCCC1` as the molecule, how does the Potency read?
Answer: 14.8 µM (active)

Question: For `CCNC(=O)C[C@@H]1N=C(c2ccc(Cl)cc2)c2cc(OC)ccc2-n2c(C)nnc21`, which Potency is on record?
Answer: 0.296 µM (active)

Question: For `Cc1ccccc1-n1c(Cn2ncc3c(N)ncnc32)nc2cccc(C)c2c1=O`, which Potency is on record?
Answer: 0.166 µM (active)

Question: For `CC(C)(C)c1cc(C=C(C#N)C#N)cc(Br)c1O`, which Potency is on record?
Answer: 11.8 µM (active)

Question: With `Cc1[nH]nc2ccc(-c3cncc(OC[C@@H](N)Cc4c[nH]c5ccccc45)c3)cc12` as the molecule, how does the Potency read?
Answer: 0.296 µM (active)

Question: For `O=C(N[C@H]1CN2CCC1CC2)c1ccc(Cl)cc1`, which Potency is on record?
Answer: 7.43 µM (active)

Question: For `C=CCON=C(C[C@H]1O[C@@H]2O[C@]3(C)CC[C@@H]4[C@H](C)CC[C@@H]([C@H]1C)[C@@]24OO3)[C@H]1O[C@@H]2O[C@]3(C)CC[C@H]4[C@H](C)CC[C@@H]([C@@H]1C)[C@@]24OO3`, which Potency is on record?
Answer: 0.166 µM (active)

Question: For `COc1ccc(CC2NCCc3cc(OC)c(OC)cc32)cc1OC` (stereo not given), which Potency is on record?
Answer: 9.35 µM (active)

Question: With `CCOC(=O)c1cncn1[C@H](C)c1ccccc1` as the molecule, how does the “viability (% of DMSO)” value read?
Answer: 120% (inactive)

Question: With `CCN1CCN(C(=O)Cc2ccc(Nc3ncc(F)c(Nc4ccc(C(=O)Nc5ccccc5Cl)cc4)n3)cc2)CC1` as the molecule, how does the Potency read?
Answer: 2.64 µM (active)

Question: Which “viability (% of DMSO)” value does the source give for `CC=C(C)C(=O)N[C@@H](c1ccccc1)[C@@H](O)C(=O)O[C@H]1C[C@@]2(O)[C@@H](OC(=O)c3ccccc3)[C@@H]3[C@]4(OC(C)=O)CO[C@@H]4C[C@H](O)[C@@]3(C)C(=O)[C@H](OC(C)=O)C(=C1C)C2(C)C` here?
Answer: 70.8% (inactive)

Question: With `N#C[C@H](O[C@@H]1O[C@H](CO[C@@H]2O[C@H](CO)[C@H](O)[C@H](O)[C@H]2O)[C@H](O)[C@H](O)[C@H]1O)c1ccccc1` as the molecule, how does the Potency read?
Answer: 18.7 µM (active)

Question: Which “viability (% of DMSO)” value does the source give for `CCN(CC)C(=O)c1ccc(C2=CC3(CCNCC3)Oc3cccc(O)c32)cc1` here?
Answer: 128% (inactive)

Question: With `CC(C)[C@H]1C(=O)N[C@H](CO)Cc2c[nH]c3cccc(c23)N1C` as the molecule, how does the “viability (% of DMSO)” value read?
Answer: 130% (inactive)

Question: For `N=c1c2c(-c3ccccc3)c(-c3ccccc3)n(Cc3ccccc3)c2ncn1C1CCC(O)CC1` (stereo not given), which Potency is on record?
Answer: 0.0935 µM (active)

Question: Which “viability (% of DMSO)” value does the source give for `C[C@H]1CCCC=CC2C[C@H](O)C[C@@H]2[C@H](O)C=CC(=O)O1` (stereo not given in full) here?
Answer: 6.51% (inactive)

Question: With `CC1=C(O)C(=O)C=C2C1=CC=C1[C@@]2(C)CC[C@@]2(C)[C@@H]3C[C@](C)(C(=O)O)CC[C@]3(C)CC[C@]12C` as the molecule, how does the Potency read?
Answer: 0.935 µM (active)

Question: For `C[C@@H]1O[C@@H](O[C@@H]2C=C3CC[C@@H]4[C@@H](CC[C@]5(C)[C@H](c6ccc(=O)oc6)CC[C@@]45O)[C@@]3(C)CC2)[C@H](O)[C@H](O)[C@H]1O`, which Potency is on record?
Answer: 0.0118 µM (active)

Question: Which Potency does the source give for `O=c1[nH]c2ccc(Cl)cc2c(N[C@@H]2CN3CCC2CC3)c1-c1nc2ccccc2[nH]1` here?
Answer: 0.132 µM (active)

Question: For `COC[C@H]1OC(=O)c2coc3c2[C@@]1(C)C1=C(C3=O)[C@@H]2CC[C@H](O)[C@@]2(C)C[C@@H]1OC(C)=O`, which Potency is on record?
Answer: 1.87 µM (active)

Question: For `Cc1c(N)nc([C@H](CC(N)=O)NC[C@@H](N)C(N)=O)nc1C(=O)N[C@H](C(=O)N[C@@H](C)[C@H](O)[C@@H](C)C(=O)N[C@@H](C(=O)NCCc1nc(-c2nc(C(=O)NCCC[S+](C)C)cs2)cs1)[C@@H](C)O)C(O[C@H]1O[C@H](CO)[C@H](O)[C@@H](O)[C@@H]1O[C@H]1O[C@H](CO)[C@@H](O)[C@H](OC(N)=O)[C@H]1O)c1cnc[nH]1` (stereo not given in full), which Potency is on record?
Answer: 16.6 µM (active)

Question: With `C[C@@H]1CC[C@@]2(OC1)O[C@H]1C[C@H]3[C@@H]4CC=C5C[C@@H](O[C@@H]6O[C@H](CO)[C@@H](O[C@@H]7O[C@@H](C)[C@H](O)[C@@H](O)[C@@H]7O)[C@H](O)[C@@H]6O[C@@H]6O[C@@H](C)[C@H](O)[C@@H](O)[C@@H]6O)CC[C@]5(C)[C@@H]4CC[C@]3(C)[C@@H]1[C@H]2C` as the molecule, how does the Potency read?
Answer: 2.96 µM (active)

Question: For `CC[C@@H]1[C@@H](C)O[C@@](O)([C@@H](C)[C@H](O)[C@H](C)[C@H]2OC(=O)C=CC=C[C@@H](C)[C@@H]([C@@H](C)[C@@H](O)[C@H](C)[C@@]3(O)C[C@H](O[C@H]4C[C@H](O)[C@H](O)[C@H](C)O4)[C@H](CC)[C@@H](C)O3)OC(=O)C=CC=C[C@@H]2C)C[C@H]1O[C@H]1C[C@H](O)[C@H](O)[C@H](C)O1`, which Potency is on record?
Answer: 0.469 µM (active)

Question: Which Potency does the source give for `CN1[C@H]2CC(O)C[C@H]1[C@H]1O[C@H]12` (stereo not given in full) here?
Answer: 9.35 µM (active)

Question: With `CC(C)[C@]12O[C@@H]1[C@@H]1O[C@]13[C@]1(O[C@H]1C[C@@H]1C4=C(CC[C@@]13C)C(=O)OC4)[C@H]2O` as the molecule, how does the “viability (% of DMSO)” value read?
Answer: 4.09% (inactive)

Question: Which Potency does the source give for `O=c1[nH]c2ccccc2n1C1CCN(Cc2ccc(-c3[nH]c4cc5ncnc5cc4nc3-c3ccccc3)cc2)CC1` here?
Answer: 9.35 µM (active)

Question: With `NC1=NC(=O)N2CC12` (stereo not given) as the molecule, how does the Potency read?
Answer: 14.8 µM (active)

Question: With `CC=C(C)C(=O)O[C@H]1C(C)=C2[C@@H]3OC(=O)[C@@](C)(O)[C@@]3(O)[C@@H](OC(=O)CCC)C[C@](C)(OC(C)=O)[C@@H]2[C@@H]1OC(=O)CCCCCCC` as the molecule, how does the Potency read?
Answer: 0.0526 µM (active)

Question: Which Potency does the source give for `C=C[C@@H]1CN2CCC1C[C@H]2[C@H](O)c1ccnc2ccccc12` (stereo not given in full) here?
Answer: 26.4 µM (active)

Question: Which Potency does the source give for `CN(C)[C@@H]1C(=O)C(C(N)=O)=C(O)[C@@]2(O)C(=O)C3=C(O)c4c(O)cccc4[C@@](C)(O)[C@H]3[C@H](O)[C@@H]12` here?
Answer: 23.5 µM (active)

Question: For `C[C@@H]1[C@H](O)[C@@H](C)C=CC=CCCC=CC=CC=CC=C[C@H](O[C@H]2O[C@@H](C)[C@H](O)[C@@H](N)[C@@H]2O)CC2O[C@](O)(C[C@@H](O)[C@H](O)CC[C@@H](O)C[C@@H](O)C[C@@H](O)CC(=O)O[C@H]1C)C[C@H](O)[C@H]2C(=O)O`, which “viability (% of DMSO)” value is on record?
Answer: 148% (inactive)

Question: For `CCOC(=O)c1c(C(C#N)=CN)c2ccc(Cl)c(Cl)c2n1C`, which “viability (% of DMSO)” value is on record?
Answer: 79.9% (inactive)

Question: Which Potency does the source give for `O=C(NCC1CCOCC1)c1cnc(Nc2ccc(Cl)cc2Cl)nc1C(F)(F)F` here?
Answer: 6.62 µM (active)

Question: Which “viability (% of DMSO)” value does the source give for `C#CC1(O)CCC2C3CCC4=CC(=O)CCC4(C)C3CCC21C` (stereo not given) here?
Answer: 96.1% (inactive)

Question: For `CC(=O)OCC1=C(C(=O)O)N2C(=O)[C@@H](N)[C@@H]2SC1`, which “viability (% of DMSO)” value is on record?
Answer: 156% (inactive)

Question: For `CCNC(=O)CC1N=C(c2ccc(Cl)cc2)c2cc(OC)ccc2-n2c(C)nnc21` (stereo not given), which Potency is on record?
Answer: 16.6 µM (active)

Question: With `CC[C@H]1C=CC=CC[C@@H](C)[C@H](O)[C@@](C)(O)C(=O)[C@@H](C)[C@H](O)[C@@H](C)C(=O)[C@@H](C)[C@H](O)[C@@H](C)C=CC(=O)O[C@@H]2[C@@H](C)[C@H](CC1)O[C@]1(CC[C@H](C)[C@H](C[C@@H](C)O)O1)[C@H]2C` as the molecule, how does the Potency read?
Answer: 0.001 µM (active)
